Experimental findings from PubChem BioAssay (NCI) are described below.

Test systems include HCT-15 colon; HT29 colon; SNB-75 CNS; SNB-19 CNS; U251 CNS; PC-3 prostate; SK-MEL-5 melanoma; UACC-62 melanoma; SK-MEL-28 melanoma; SK-MEL-2 melanoma; EKVX NSCLC; SN12C renal; UO-31 renal; ACHN renal; CAKI-1 renal; A498 renal; CCRF-CEM leukemia; MOLT-4 leukemia; TK-10 renal.
Holding throughout (assay): NCI-60 one-dose screen, 48 h (100 = growth as untreated, 0 = no growth, -100 = all killed)
Common to all, as to details: 10 µM unless noted

About 83,000 compounds went through this panel and 20% of them were active in at least one assay; those are over-represented in the sample as a whole.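 Single-dose data. Exposure time 48 hours. Values below 10 considered active.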 Unmarked numbers belong to inactive results. Calls of active or inactive are those of the source.

`COc1cc2oc(-c3cccc(C(=O)Nc4cccc([N+](=O)[O-])c4)c3)cc(=O)c2c(OC)c1OC`: the growth in the test with HCT-15 colon is 58.1%; in the test on HT29 colon, 59.9%; in the test on SNB-75 CNS, -6.58% (active); with SNB-19 CNS, -4.16% (active); in the test on U251 CNS it was 23.8%; with PC-3 prostate it was 33.3%. Further, the growth is 43.4% in the test with SK-MEL-5 melanoma; 18.4% with UACC-62 melanoma; 25.3% in the test with SK-MEL-28 melanoma; -0.125% (active) with SK-MEL-2 melanoma; 41.6% with EKVX NSCLC; 25.8% with SN12C renal. For the same compound, the growth in the test on UO-31 renal is 0.82% (active); with ACHN renal it was 16.2%; in the test with CAKI-1 renal, 8.83% (active); in the test with A498 renal, 3.68% (active); in the test with CCRF-CEM leukemia it was 84.1%; in the test with MOLT-4 leukemia, 64.6%.
With `Cc1ccc(NCC(=O)Cn2cc(COc3ccc(C=Nc4cnc5ccccc5c4)cc3)nn2)cc1`, the growth in the test on HCT-15 colon was 112%; in the test on HT29 colon it was 116%; with SNB-75 CNS, 111%; with SNB-19 CNS, 97.9%; in the test on U251 CNS, 101%; with PC-3 prostate, 106%. The growth with SK-MEL-5 melanoma is 102%; with UACC-62 melanoma it was 97.8%; in the test with SK-MEL-28 melanoma, 112%; in the test on SK-MEL-2 melanoma, 136%; with EKVX NSCLC, 106%; with SN12C renal, 99.9%. The growth in the test on UO-31 renal was 90.1%; in the test on TK-10 renal, 109%; in the test with ACHN renal, 107%; with A498 renal, 124%; with MOLT-4 leukemia, 108%.
Turning to `COc1ccc(NC(=O)c2sc3nc(C(C)C)ccc3c2N)cc1`, the growth was 69.5% in the test on HCT-15 colon; 73.6% in the test with HT29 colon; 104% in the test on SNB-75 CNS; 91.4% in the test with SNB-19 CNS; 84.6% with U251 CNS; 71.7% in the test on PC-3 prostate. For the same compound, the growth with SK-MEL-5 melanoma was 44.6%; in the test on UACC-62 melanoma, 85.6%; in the test with SK-MEL-28 melanoma, 94%; with SK-MEL-2 melanoma, 97.5%; in the test with EKVX NSCLC it was 43.2%; in the test with SN12C renal, 74.1%. Moreover, the growth in the test with UO-31 renal is 72.5%; in the test with TK-10 renal, 93.1%; in the test with ACHN renal, 81.2%; in the test with A498 renal, 84.4%; with CCRF-CEM leukemia it was 54.6%; in the test on MOLT-4 leukemia, 67.5%.
As to `Cc1c(C(=O)NNC(=O)Nc2ccc(Cl)cc2)nnn1-c1ccc(Br)cc1`, the growth with HCT-15 colon was 97%; in the test on HT29 colon, 97.2%; in the test with SNB-75 CNS, 90.2%; in the test with SNB-19 CNS, 91.4%; in the test on U251 CNS, 104%; in the test on PC-3 prostate it was 103%. Besides, the growth is 99.4% in the test on SK-MEL-5 melanoma; 88.7% in the test with UACC-62 melanoma; 96.5% in the test with SK-MEL-28 melanoma; 109% in the test on SK-MEL-2 melanoma; 88% in the test on EKVX NSCLC; 103% in the test with SN12C renal. Moreover, the growth in the test on UO-31 renal is 75.7%; with TK-10 renal, 96.1%; in the test on ACHN renal, 99.7%; with A498 renal, 99.8%; in the test with CCRF-CEM leukemia, 89%; with MOLT-4 leukemia it was 83.5%.
For `COc1ccc(-c2c(Nn3cnnn3)no[n+]2[O-])cc1`, the growth in the test with HCT-15 colon is 31.3%; with HT29 colon, 39.4%; in the test on SNB-75 CNS it was 29.6%; with SNB-19 CNS it was 71%; with U251 CNS it was 55.4%; in the test on PC-3 prostate, 59.4%. Besides, the growth in the test with SK-MEL-5 melanoma is 75.7%; in the test on UACC-62 melanoma it was 47.5%; in the test on SK-MEL-28 melanoma, 85.5%; in the test on SK-MEL-2 melanoma it was 82.5%; in the test with EKVX NSCLC, 53.7%; in the test on SN12C renal, 33.3%. Besides, the growth in the test with UO-31 renal is 20.8%; in the test on TK-10 renal, 62.5%; in the test with ACHN renal, 34.1%; in the test on CAKI-1 renal it was 25.7%; in the test on A498 renal, 63.9%; with MOLT-4 leukemia, 27.9%.
Consider `Cc1cc2c(cc1Cl)C(=O)/C(=C/c1ccccc1)O2`, for which the growth with HCT-15 colon is 13.3%; in the test on HT29 colon it was 38.6%; in the test on SNB-75 CNS, 52.5%; in the test with SNB-19 CNS, 34.6%; with U251 CNS, 8.18% (active); with PC-3 prostate it was 29.8%. Further, the growth in the test with SK-MEL-5 melanoma is -75.4% (active); in the test with UACC-62 melanoma it was 29.3%; in the test on SK-MEL-28 melanoma, 49.9%; with SK-MEL-2 melanoma, 41%; in the test on EKVX NSCLC it was -7.97% (active); in the test with SN12C renal, -68.8% (active). Moreover, the growth with UO-31 renal was -80.4% (active); in the test with TK-10 renal, 56%; in the test with ACHN renal it was -83.1% (active); in the test with A498 renal it was 115%; in the test with CCRF-CEM leukemia it was 4.91% (active); in the test with MOLT-4 leukemia it was 0.549% (active).
`Nc1nc(C(F)(F)F)cs1`: the growth is 104% with HCT-15 colon; 112% in the test on HT29 colon; 91.7% in the test with SNB-75 CNS; 105% in the test on SNB-19 CNS; 103% in the test with U251 CNS; 102% in the test on PC-3 prostate. The growth is 104% in the test with SK-MEL-5 melanoma; 101% in the test with UACC-62 melanoma; 110% with SK-MEL-28 melanoma; 108% with SK-MEL-2 melanoma; 94.5% with EKVX NSCLC; 111% with SN12C renal. Besides, the growth in the test on UO-31 renal was 93.8%; in the test on TK-10 renal, 98.1%; with ACHN renal, 113%; with CAKI-1 renal, 96.7%; in the test with CCRF-CEM leukemia it was 109%; in the test on MOLT-4 leukemia, 112%.
`CC(=O)Nc1ccc(-n2cnc3ccc(-c4ccc(O)cc4)cc32)cc1`: the growth is 52% in the test with HCT-15 colon; 102% in the test with HT29 colon; 56.5% in the test with SNB-75 CNS; 55.5% in the test with SNB-19 CNS; 37% with U251 CNS; 47.6% in the test on PC-3 prostate. For the same compound, the growth in the test on SK-MEL-5 melanoma is 54.6%; in the test on UACC-62 melanoma it was 46.1%; with SK-MEL-28 melanoma it was 44.3%; in the test on SK-MEL-2 melanoma, 50.7%; in the test with EKVX NSCLC, 54.8%; with SN12C renal, 29.3%. Besides, the growth with UO-31 renal was 46.2%; with ACHN renal, 24.7%; in the test on CAKI-1 renal, 29.9%; in the test with A498 renal, 92.8%; in the test on CCRF-CEM leukemia, 30.2%; with MOLT-4 leukemia, 11.3%.
